KB-3-1 cytotox – qHTS assay for MDR1-selective chemotherapeutics: Primary screen using the parental adenocarcinoma cell KB-3-1; KB-3-1 viability, CellTiter-Glo ATP luminescence, 72 h; actives 1.4% (n = 400,000); Potency, µM (doses to about 46.1 µM), usual class: cytotoxic; AID 1347075, 2019; also: % is scaled to controls: 0 for no effect and ±100 for the full control effect; nearly all actives have a fitted effect of over 60% in size
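Cells are dispensed, compounds pinned in, plates held at 37 °C for 72 h, then CellTiter-Glo is added and luminescence read after 10 minutes. Cell line: parental KB-3-1 in phenol-red-free DMEM, 10% FBS.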
MCF10A rereplic – A quantitative high throughput screen for small molecules that induce DNA re-replication in MCF 10a normal breast cells; Potency, µM (series often up to 46.1 µM), for inactives: at the top dose activity, positive = re-replication, usual class: activators; MCF 10A DNA re-replication, Hoechst nuclear intensity, 48 h; actives 2.9% (n = 350,000); also: % of control where 0% means no effect; nearly all actives have a fitted effect of over 50% in size
ELG1 DNA repair – qHTS screen for small molecules that inhibit ELG1-dependent DNA repair in human embryonic kidney (HEK293T) cells expressing luciferase-tagged ELG1. HEK293T ELG1-luciferase reporter, luminescence, 16 h; DNA damage induced by 5-fluorouridine. actives 2.3% (n = 330,000). Potency, µM (titrated, usually from 46.1 µM), without a hit: top-dose activity change, negative = inhibition, hits mostly inhibitors. AID 504467, 2011; also: % is scaled to controls: 0 for no effect and ±100 for the full control effect; nearly all actives have a fitted effect of over 55% in size
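Overnight (16 hr) co-exposure of 2,000 cells/well to 5-fluorouridine and compound at 37 °C preceded detection. Luciferase was quantified via ONE-Glo luminescence; loss of signal denotes inhibition.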
KB-V1 cytotox – qHTS assay for MDR1-selective chemotherapeutics: Primary screen using the drug-selected MDR subline cells KB-V1 | AID 1347076, 2019 | Potency, µM (highest dose often 46.1 µM), most hits filed as cytotoxic | KB-V1 MDR cells viability, CellTiter-Glo, 72 h | actives 3.4% (n = 400,000); also: % is scaled to controls: 0 for no effect and ±100 for the full control effect; nearly all actives have a fitted effect of over 60% in size
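Luminescent ATP read-out (CellTiter-Glo, 10 min) measures survival of drug-selected KB-V1 MDR cells after 72 h, 37 degrees C compound exposure. Medium: phenol-red-free DMEM, 10% FBS. Values from fitted concentration-response curves.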
SW480 rerep – A quantitative high throughput screen for small molecules that induce DNA re-replication in SW480 colon adenocarcinoma cells; Potency, µM (highest dose often 46.1 µM), for inactives: top-dose re-replication activation, usual class: activators; AID 624297, 2012; SW480 DNA re-replication, Hoechst DNA content imaging, 48 h; actives 1.8% (n = 340,000); also: % of control where 0% means no effect; nearly all actives have a fitted effect of over 55% in size
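250 cells/well; 23 nL cpd via pin tool; 48 hr, 37 C, 5% CO2; Hoechst 40 min; imager read of total nuclear intensity, ex 405/em 500-530 nm.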
Active calls of the source: *; i = inactive; ? = inconclusive; . = not tested or not shown. Sampled rows, rich in hits. Any-hit rate of the full collection: about 8.2%. Calls follow the shape of the dose curve; as a rule, active = well fitted curve in the direction sought with a large enough effect; inconclusive = small, poorly fitted or top-dose-only effect, or another doubt; inactive = no such curve, though single readings can be large; an effect the other way counts as inactive or inconclusive. Potency is read from the fitted curve at half-maximal effect.

SMILES	KB-3-1 cytotox	MCF10A rereplic	ELG1 DNA repair	KB-V1 cytotox	SW480 rerep
Cc1ccc(N2CC(c3nnc(Cc4ccc(F)cc4)o3)CC2=O)cc1 (centres undefined)	i	.	.	i	.
CCCCOc1ccc(S(=O)(=O)Nc2ccc(-c3ccc(N4CCCCC4)nn3)cc2)cc1	i	.	.	i	.
O=C(CNCC1CCCCC1)Nc1ccc(N2CCCCC2)cc1	.	.	4%	.	.
Nc1ccc(C(=O)N/N=C/c2sc(N3CCOCC3)nc2-c2ccccc2)cc1	i	15%	?	i	-8%
CC(=O)Nc1ccc(SCC(=O)c2cc(C)n(-c3ccccc3F)c2C)cc1	?	23µM*	?	?	15%
COc1ccc(-c2noc(CCC(=O)N3CCN(c4ccccc4C)CC3)n2)cc1	i	31%	-30%	i	-7%
CCNC(=S)N/N=C/c1cccc(OCc2c(F)cccc2Cl)c1	?	?	?	21µM*	1%
CC1=CC(C)(C)N(S(=O)(=O)c2ccc(C)cc2)c2ccccc21	16µM*	0%	-4%	?	6%
O=C(c1cccc(N2CCNC2=O)c1)N1CCCC(Nc2cccc(F)c2)C1 (centres undefined)	i	?	8%	i	-3%
COC(=O)n1c(=O)oc2cc(S(=O)(=O)N3CCCCC3)ccc21	i	-6%	-2%	?	-4%
N=c1c(C(=O)NCCc2ccccc2)cc2c(=O)n3ccccc3nc2n1CC1CCCO1 (centres undefined)	i	18µM*	?	i	2.6µM*
CCN(CC)c1nc(Nc2ccccc2)nc(Oc2ccc(=O)n(C)n2)n1	?	?	17%	6.5µM*	-9%
O=[N+]([O-])c1ccccc1-c1ccc(C(=S)N2CCCCC2)o1	i	19%	?	i	-10%
CCCC(=O)NC(c1ccc(OC)cc1)c1ccc2cccnc2c1O (centres undefined)	?	?	?	7.3µM*	-6%
CCCCCCN1C[C@H](n2cc(COC(=O)c3ccccc3)nn2)[C@@H](O)C[C@@H]1c1ccc(Cl)cc1	?	.	.	21µM*	.
O=C(CC[C@H]1O[C@@H](n2ccc(=O)[nH]c2=O)[C@H](O)[C@@H]1O)NC1CCN(Cc2ccccc2)C1 (some centres undefined)	i	.	.	i	.
COCC(=O)N(CCc1ccc(OC)c(OC)c1)Cc1cc2cc(C)ccc2nc1Cl	i	22%	16µM*	?	-14%
CCOc1ccccc1-n1c(SCC(=O)N2CCCc3ccccc32)nnc1-c1cccnc1	i	?	-2%	7.3µM*	-73%
COc1cccc(C2CC(c3cccc(NS(C)(=O)=O)c3)=NN2C(=O)c2ccccc2)c1OC (centres undefined)	i	13%	-30%	13µM*	?
COc1ccc(C)cc1NC(=O)/C=C/c1ccc(OC)c(S(=O)(=O)N2CCOCC2)c1	i	2%	?	i	-14%
COc1cccc(NC(=O)Cn2cc(C(=O)C3CCCCC3)c3ccccc32)c1	i	.	.	?	.
CCN1C(=O)CSC1=Nc1ccc(C(=O)O)cc1	i	-13%	-3%	i	7%
COc1ccc([C@H]2CC(=O)C=C(c3cccc(C(F)(F)F)c3)C2)cc1	i	?	?	i	3%
COCCn1cnc2c(c1=O)c1nc3ccccc3nc1n2/N=C/c1ccc(OC)c(OC)c1	i	1%	5.8µM*	i	?
O=C(COC(=O)c1c2c(nc3ccccc13)CCN(Cc1ccccc1)C2)Nc1c(F)cccc1F	i	?	5.8µM*	18µM*	-1%
Fc1cccc(Nc2ncnc3[nH]ncc23)c1	i	4.1µM*	-3%	i	-25%
COC(=O)C1=C[C@@H](C(=O)OC)[C@@H]2C3=C(C(=O)C2(C)C)[C@H](c2ccccc2)[C@@H]2C(=O)N(C)C(=O)[C@@H]2[C@@H]3C1	i	2%	.	?	1%
C=CCn1c(SCC(=O)c2cccs2)nc2sc(C)cc2c1=O	i	?	?	7.3µM*	0%
Cc1ccc2c(=O)c(C(=O)c3ccccc3)cn(CC(=O)Nc3ccc4c(c3)OCCO4)c2n1	i	.	.	i	.

Compound activity deposited in PubChem by National Center for Advancing Translational Sciences (NCATS).
